Source: PubChem BioAssay (NCATS)
Results filed as inconclusive are left out. Entries that show only a call come without a potency. Unmarked numbers belong to inactive results. Active and inactive are the calls of the source. Calls follow the shape of the dose curve; as a rule, active = well fitted inhibition curve with a large enough effect; inconclusive = small, poorly fitted or top-dose-only effect; inactive = flat fitted curve, though single readings scatter.

Legend:
[1] = qHTS profiling for inhibitors of Plasmodium falciparum proliferation (AID 504749); also: nearly all actives have a fitted effect of over 60% in size; conditions: P. falciparum in erythrocytes, SYBR Green DNA, 72 h
In short: (§1)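 In a 72 h erythrocytic culture (37 C, humidified, 5% CO2) at 2.5% hematocrit and 0.3% starting parasitemia, compounds were tested; SYBR Green I in detergent lysis buffer stained parasite DNA overnight.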

3D7 = assay: as above; conditions: P. falciparum in erythrocytes, SYBR Green DNA, 72 h; series mostly up to 28.7 µM
In short: as §1

7G8 = assay: as above; conditions: P. falciparum in erythrocytes, SYBR Green DNA, 72 h; series mostly up to 28.7 µM
In short: as §1

AA1029 = assay: as above; conditions: P. falciparum in erythrocytes, SYBR Green DNA, 72 h; series mostly up to 28.7 µM
In short: as §1

AS120 = assay: as above; conditions: P. falciparum in erythrocytes, SYBR Green DNA, 72 h; series mostly up to 28.7 µM
In short: as §1

ATS189 = assay: as above; conditions: P. falciparum in erythrocytes, SYBR Green DNA, 72 h; series mostly up to 28.7 µM
In short: as §1

ATS95 = assay: as above; conditions: P. falciparum in erythrocytes, SYBR Green DNA, 72 h; series mostly up to 28.7 µM
In short: as §1

C2A = assay: as above; conditions: P. falciparum in erythrocytes, SYBR Green DNA, 72 h; series mostly up to 28.7 µM
In short: as §1

CP185 = assay: as above; conditions: P. falciparum in erythrocytes, SYBR Green DNA, 72 h; series mostly up to 28.7 µM
In short: as §1

CP191 = assay: as above; conditions: P. falciparum in erythrocytes, SYBR Green DNA, 72 h; series mostly up to 28.7 µM
In short: as §1

CP192 = assay: as above; conditions: P. falciparum in erythrocytes, SYBR Green DNA, 72 h; series mostly up to 28.7 µM
In short: as §1

CP194 = assay: as above; conditions: P. falciparum in erythrocytes, SYBR Green DNA, 72 h; series mostly up to 28.7 µM
In short: as §1

CP201 = assay: as above; conditions: P. falciparum in erythrocytes, SYBR Green DNA, 72 h; series mostly up to 28.7 µM
In short: as §1

CP203 = assay: as above; conditions: P. falciparum in erythrocytes, SYBR Green DNA, 72 h; series mostly up to 28.7 µM
In short: as §1

CP211 = assay: as above; conditions: P. falciparum in erythrocytes, SYBR Green DNA, 72 h; series mostly up to 28.7 µM
In short: as §1

[2] = at 28.7 µM (top of the series), parasite line A
[3] = at 28.7 µM (top of the series), parasite line B
Potency is read from the fitted curve at half-maximal effect.

Structure (SMILES)	activity, negative = inhibition [1, 2]	activity, negative = inhibition [1, 3]	Potency (3D7)	Potency (7G8)	Potency (AA1029)	Potency (AS120)	Potency (ATS189)	Potency (ATS95)	Potency (C2A)	Potency (CP185)	Potency (CP191)	Potency (CP192)	Potency (CP194)	Potency (CP201)	Potency (CP203)	Potency (CP211)	activity, negative = inhibition ([1]; at 12.8 µM (top of the series), parasite line A)	Potency ([1]; parasite line A)	Potency ([1]; parasite line B)
c1csc(C2(N3CCCCC3)CCCCC2)c1	-2.88%	1.73%	inactive	inactive	inactive	inactive	inactive	inactive	inactive	inactive	inactive	inactive	inactive	inactive	inactive	inactive			
CCC1(c2ccccc2)C(=O)NC(=O)N(C)C1=O (stereo not drawn)	3.95%	7.56%	inactive	8.91 µM (active)	inactive	inactive		inactive	inactive	inactive		inactive	inactive	inactive	inactive	inactive			
CCC1(c2ccccc2)C(=O)NC(=O)N(C(=O)c2ccccc2)C1=O (stereo not drawn)	-16%	9.27%	inactive	10 µM (active)	inactive	inactive	inactive	inactive	inactive	inactive		inactive	inactive	inactive	inactive	inactive			
ClC(Cl)(Cl)Cl	12.6%	5.77%	inactive	inactive	inactive	inactive	inactive	inactive	inactive	inactive	inactive	inactive	inactive	inactive	inactive	inactive			
CCCCCCCCCC(=O)O[C@H]1CC[C@H]2[C@@H]3CCC4=CC(=O)CC[C@]4(C)[C@H]3CC[C@]12C	8.28%	-5.1%		inactive	inactive	inactive	inactive	inactive	inactive	inactive	inactive	inactive	inactive	inactive	inactive	inactive			
c1ccc2sc(SNC3CCCCC3)nc2c1	7.11%	2.42%	inactive		inactive	inactive	inactive	inactive	inactive	inactive	inactive	inactive	inactive	inactive	inactive	inactive			
CCOP(=O)(OCC)O/C(=C/Cl)c1ccc(Cl)cc1Cl	-27.9%	-21.8%	inactive		inactive		inactive	inactive	inactive		inactive	inactive		inactive					
CC(=O)O[C@H]1CC[C@H]2[C@@H]3CCC4=CC(=O)CCC4=C3C=C[C@]12C	4.1%	0.383%	inactive		inactive	inactive	inactive	inactive	inactive	inactive	inactive	inactive	inactive	inactive	inactive	inactive			
O=C1CN(O)C(c2ccccc2)=c2cc(Cl)ccc2=N1	7.13%	1.2%	inactive		inactive	inactive	inactive	inactive	inactive	inactive	inactive	inactive	inactive	inactive	inactive	inactive			
CCCC(C)(COC(N)=O)COC(=O)NC1CC1 (stereo not drawn)	8.1%	1.21%	inactive		inactive	inactive	inactive	inactive	inactive	inactive	inactive	inactive	inactive	inactive	inactive	inactive			
C[C@@H](Cc1ccccc1)NCCC(c1ccccc1)c1ccccc1				4.47 µM (active)			inactive		inactive			inactive		inactive		inactive	-17.6%		
CC12NC(Cc3ccccc31)c1ccccc12 (stereo not drawn)	-7.25%	6.66%	inactive		11.2 µM (active)				inactive			inactive		inactive		inactive			
Clc1ccc(C2(Cn3cncn3)OCCO2)c(Cl)c1	8.04%	-7.5%	inactive		inactive	inactive	inactive	inactive	inactive	inactive	inactive	inactive	inactive	inactive	inactive	inactive			
[Cl-].[Cl-].[Hg+2]			12.6 µM (active)	11.2 µM (active)							inactive	inactive			inactive			7.94 µM (active)	8.91 µM (active)
